This passage reports outcome and AC50 results from PubChem BioAssay (EPA / NIEHS).

Results filed as inconclusive are left out. Activity calls are given as the source filed them. The calls were made as follows: active = hit-call score of the fitted dose curve at least 0.9, where 1 is the maximum; inconclusive = response in the unintended direction; inactive = score below 0.9.

A word on the AC50: it is the concentration giving half of the maximal activity seen.

This assay can be described thus: Tanguay_ZF_120hpf_CFIN_legacy: (Legacy) Oregon State University Tanguay Lab 120 Hour Post-fertilization zebrafish Assay for Caudal Fin Malformation (AID 2283649). As to the method:
Tanguay_ZF_120hpf_legacy is a whole embryo, multiplexed endpoint assay using zebrafish larvae exposed for 120 hours post fertilization on a 96-well plate.Tanguay_ZF_120hpf_CFIN_legacy is one of one assay component(s) measured or calculated from the Tanguay_ZF_120hpf_legacy assay. It is designed to make measurements of zebrafish development as detected with brightfield microscopy of developing zebrafish embryos.Data from the assay component Tanguay_ZF_120hpf_CFIN_legacy was analyzed into 1 assay endpoints. This assay endpoint, Tanguay_ZF_120hpf_CFIN_legacy, was analyzed in the positive analysis fitting direction relative to DMSO as the negative control and baseline of activity. Using a type of morphology reporter, gain-of-signal activity can be used to understand changes in developmentals as they relate to the whole embryo. To generalize the intended target to other relatable targets, this assay endpoint is annotated to the zebrafish development intended target family, where the subfamily is caudal fin morphogenesis.
Zebrafish husbandry: Tropical 5D wild-type adult zebrafish were housed in at an approximate density of 1000 per 100 gallon tank at the Sinnhuber Aquatic Research Laboratory, Oregon State University, Corvallis, OR. Each tank was kept at standard laboratory conditions of 28C on a 14-h light/10-h dark photoperiod in fish water consisting of reverse osmosis water supplemented with a commercially available salt (Instant Ocean). Spawning funnels were placed into the tanks the night prior, and embryos were collected and staged. To increase bioavailability, the chorion was enzymatically removed using pronase (63.6mg/ml, >/= 3.5U/mg, Sigma-Aldrich: P5147) at 4 hours post fertilization (hpf) using a custom automated dechorionator.Chemical exposures: Six hpf dechorionated embryos were placed 1 embryo per well in a 96-well plate prefilled with 90 ul of EM using automated embryo placement systems (AEPS). Ten microliters of each row of dilution plate 2 was added to 2 exposure plates. The final DMSO concentration used was 0.64% (vol/vol). Thirty-two embryos were also exposed to 5uM trimethyltin chloride (positive control). Plates were sealed to prevent evaporation and foil covered to reduce light exposure and kept in a 28C incubator. Embryos were statically exposed until 120 hpf. At 24 hpf, embryos were assessed for photomotor response using a custom photomotor response analysis tool (PRAT) and for developmental toxicity endpoints (MO24: mortality at 24 hpf, DP: developmental progression, SM: spontaneous movement, and NC: notochord distortion). At 120 hpf, locomotor activity was measured using Viewpoint Zebralab and assessed for 18 endpoints. Zebrafish acquisition and analysis program (ZAAP), a custom program designed to inventory, acquire, and manage zebrafish data, was used to collect developmental endpoints as either present or absent (i.e., binary responses were recorded). If mortality occurred for an embryo (at either 24 or 120 hpf), the non-mortality endpoints were not measured.
For the compound `CC(=O)Nc1ccc(O)cc1`, the compound was called inactive. Same read-out and setting: next, `CCC(C)c1ccccc1O` (stereo not drawn): “inactive”. For the compound `CN(C)CCOC(c1ccccc1)c1ccccc1`, the AC50 is 14.1 µM (active). For `Cc1[nH]nc2c1N=C(c1ccccc1Cl)c1cc([N+](=O)[O-])ccc1N2`, the result was inactive. The same measure, in the same setting: next, `O=C(CCCN1CCC(O)(c2ccc(Cl)cc2)CC1)c1ccc(F)cc1`: “inactive”. Still for that read-out and setting: next, `CS(=O)(=O)c1ccc([C@@H](CC2CCCC2)C(=O)Nc2cnccn2)cc1Cl`: “inactive”; `OCC(CO)(CBr)CBr`: “inactive”; `CN(Cc1cnc2nc(N)nc(N)c2n1)c1ccc(C(=O)N[C@@H](CCC(=O)O)C(=O)O)cc1`: “inactive”. Still for that read-out and setting: for `O=C1NS(=O)(=O)c2ccccc21` the value was “inactive”; for `O=C(c1ccccc1)c1ccccc1`, “inactive”.

Regarding `CCCCCCCCCCCCCCC`, the call was inactive.

Take `CCCCc1oc2ccccc2c1C(=O)c1cc(I)c(OCCN(CC)CC)c(I)c1`: the compound was called inactive. For `CCCCCCCCCCCCOS(=O)(=O)O`, the outcome was inactive.
